Among all 330,000 compounds or so, about 1,900 (0.58%) were called active. Inconclusive results (about 4%) are left out. No stated cut-off is given here; in the data, inconclusive means inhibition above about 70% without an active follow-up result; inactive means below that. Only a sample is shown. Entries with a potency or affinity are not part of this list.
assay: M. tuberculosis growth inhibition, HTS (AID 449762);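 further: bacterial growth assessed after seven days of incubation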; settings: M. tuberculosis H37Rv growth inhibition, 7H9 media; at 25 µM; active compounds read high

Structure (SMILES)	inhibition
CC(C)(C)c1ccc(C(=O)C=[N+]=[N-])cc1	-1.15% (inactive)
CCOc1ccc(C(=O)/C=C/c2ccccc2C(F)(F)F)cc1	9.8% (inactive)
COc1ccc(CC(=O)NNC(=O)CCc2ccccc2)cc1OC	0.55% (inactive)
O=C(NCC(O)c1ccccc1)c1ccccc1 (stereo not drawn)	-1.58% (inactive)
Cc1ccc(C)c(Cc2c(C)nc3c(C(=O)NCc4ccc5c(c4)OCO5)cnn3c2C)c1	65.9% (inactive)
CN1C(=O)/C(=C/c2ccc(OCc3cccc(F)c3)cc2)NC1=S	14.5% (inactive)
COc1ccc(NC(=S)Nc2ccccn2)cc1	-2.6% (inactive)
Cc1cccc(NC(=S)Nc2ccccn2)c1	-7.66% (inactive)
CCCNC(=S)Nc1ccc(Oc2ccccc2)cc1	-11% (inactive)
CCCNC(=S)Nc1ccccc1	0.1% (inactive)
N#Cc1cc2c(nc1SCc1cccnc1)CCCCC2	7.53% (inactive)
CC1CCN(S(=O)(=O)c2ccc(S(=O)(=O)N3CCC4(CC3)OCCO4)cc2)CC1	0.35% (inactive)
Cc1cc(NC(=O)/C=C/C(=O)N(CC(=O)NC2CCCC2)c2cccc3ccccc23)no1	-2.08% (inactive)
COc1ccc(CCNCC2C(Oc3ccc(Cl)cc3)C(=O)N2c2ccccc2C)cc1OC (stereo not drawn)	11.7% (inactive)
COC(=O)c1ccc2c(=O)[nH]c(COC(=O)CCC(=O)c3ccc(Cl)cc3)nc2c1	0.04% (inactive)
Cc1cc(=O)c2ccc3ccccc3c2[nH]1	10.2% (inactive)
CCCc1c(C)nc2ccc(OC)cc2c1SCCC(=O)O	-2.63% (inactive)
COc1ccc(C(=O)Nc2cc3c(cc2Cl)OCCCO3)cc1	5.96% (inactive)
COc1cccc(NC(=O)CSc2nc3n[nH]c(C)c3c(=N)n2-c2cccc(OC)c2)c1	-0.47% (inactive)
CCc1ccccc1NC(=O)CSc1nc2n[nH]c(C)c2c(=N)n1-c1cccc(OC)c1	7.97% (inactive)

Structure (SMILES)	inhibition
O=C(CSc1ccc(Br)cc1)N1CCN(C(=O)c2ccco2)CC1	2.56% (inactive)
O=C(c1ccc2c(c1)OCO2)C1CCCN(Cc2cn[nH]c2-c2ccccc2)C1 (stereo not drawn)	4.84% (inactive)
COc1ccc(C(=O)C2CCCN(Cc3cn[nH]c3-c3ccccc3)C2)cc1OC (stereo not drawn)	2.2% (inactive)
CC1Cc2cccc3c(O)c(C(=O)c4nn[nH]n4)c(=O)n1c23 (stereo not drawn)	14.9% (inactive)
N#Cc1nc(COc2ccccc2)oc1N1CCCC1	-0.06% (inactive)
CC(C)NC(=O)c1onc(CSc2ccc(F)c(F)c2)c1C(=O)NC(C)C	8.4% (inactive)
CC(C)NC(=O)c1onc(CSc2cccc(F)c2)c1C(=O)O	33.3% (inactive)
COc1ccc(C)cc1N(C(=O)c1snc(C(N)=O)c1N)C(C(=O)NC1CCCC1)c1ccc(F)cc1 (stereo not drawn)	41.8% (inactive)
CCOC(=O)c1sc(NC(=S)NC(=O)c2cccc(Cl)c2)c(C(=O)OCC)c1C	3.64% (inactive)
C#C[C@]1(O)CC[C@H]2[C@@H]3CCc4cc(OC)ccc4[C@H]3CC[C@@]21C	-0.52% (inactive)
C#C[C@]1(O)CC[C@H]2[C@@H]3CCc4cc(O)ccc4[C@H]3CC[C@@]21C	2.29% (inactive)
Cc1cc(C)nc(Sc2nc(Nc3ccccc3)nc(Sc3nc(C)cc(C)n3)n2)n1	-5.43% (inactive)
Cc1csc(SCCN2C(=O)c3ccccc3C2=O)n1	1.44% (inactive)
O=[N+]([O-])c1ccc2nc(-c3ccccc3)oc2c1	-0.96% (inactive)
O=[N+]([O-])c1ccc2c(c1)oc1ccccc12	-7.51% (inactive)
Cn1c(=O)c2c(nc(CN3CCN(c4ccc(F)cc4)CC3)n2Cc2ccccc2F)n(C)c1=O	-1.15% (inactive)
Cc1cc(C(=O)OCC(=O)Nc2cccnc2Cl)c2ccccc2n1	3.92% (inactive)
COc1ccc(OC)c(C(=O)NC(CC(N)=O)c2ccc(NCC3CC3)c([N+](=O)[O-])c2)c1 (stereo not drawn)	8.73% (inactive)
COc1ccc(CCNc2ccc(C(CC(N)=O)NC(=O)c3cc(OC)ccc3OC)cc2[N+](=O)[O-])cc1 (stereo not drawn)	-2.34% (inactive)
Cc1cc(C(=O)COc2ccc3ccc(=O)oc3c2)c(C)n1C	-2.83% (inactive)

Structure (SMILES)	inhibition
Cc1cc(-n2c(C)cc(C(=O)COc3ccc(F)c(F)c3)c2C)no1	12.9% (inactive)
Cc1ccc(Cl)cc1N1CCN(Cc2cc3c(cc2O)CCC3)CC1	-2.77% (inactive)
COc1cccc(CN(C)C(=O)c2cc(S(=O)(=O)NCc3ccccc3)ccc2C)c1OC	-0.57% (inactive)
COc1ccc(-c2nc(C#N)c(NCc3cccnc3)o2)cc1OC	-2.1% (inactive)
Cc1ccc(-n2cc(CNCCN3CCOC3=O)c(-c3ccc(F)cc3)n2)cc1	6% (inactive)
COc1ccc(-c2nn(-c3ccccc3F)cc2CNCCn2nc(C)cc2C)cc1	63.9% (inactive)
O=C(CS(=O)(=O)c1ccccc1)Nc1ccc(Cl)cn1	-23.7% (inactive)
O=C(CCNC(=O)N1CC(=O)Nc2ccccc21)Nc1ccc(F)c(Cl)c1	1.86% (inactive)
Nc1nc(SCc2c(F)cccc2Cl)[nH]c(=O)c1-c1ccccc1	3.32% (inactive)
CCC(=O)N1c2ccc(S(=O)(=O)CCC(=O)N3CCN(c4ccccc4F)CC3)cc2CC1C (stereo not drawn)	-7.68% (inactive)
CCOC(=O)N1CCN(C(=O)CCS(=O)(=O)c2ccc3c(c2)CC(C)N3C(=O)CC)CC1 (stereo not drawn)	7.71% (inactive)
CCCCn1c(N)c(N(CC(C)C)C(=O)CCCc2nc3ccccc3s2)c(=O)[nH]c1=O	-2.46% (inactive)
Cc1cc(C)n(S(=O)(=O)c2ccc3oc(=O)ccc3c2)n1	2.71% (inactive)
CCCCC(=O)NC(Nc1sc2c(c1C(N)=O)CCCC2)(C(=O)OCC)C(F)(F)F (stereo not drawn)	5.17% (inactive)
Cc1ccc(-n2nnnc2SCC(=O)c2c(N)n(C3CC3)c(=O)[nH]c2=O)c(C)c1	-6.46% (inactive)
COc1ccc(C(=O)C2CCCN(C3CSCCSC3)C2)cc1OC (stereo not drawn)	-3.92% (inactive)
COc1ccc(C(=O)C2CCCN(C3CSCCSC3)C2)c(OC)c1 (stereo not drawn)	5.9% (inactive)
CCOC(=O)c1c(C)nc2sc(C(N)=O)c(N)c2c1-c1ccc(OC)cc1	-6.87% (inactive)
